Drawing on PubChem BioAssay (Tox21), this text covers Potency and outcome for 13 compounds.

Experiment [1] in a line: qHTS assay to identify aromatase inhibitors - cell viability counter screen (AID 743084).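 Also: cells stimulated with testosterone during compound exposure; nearly all actives have a fitted effect of over 55% in size.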 Also: potency is read from the fitted curve at half-maximal effect.
The target of experiment [2] is Aryl hydrocarbon receptor (Homo sapiens) (UniProt P35869). The experiment can be described thus: qHTS assay to identify small molecule that activate the aryl hydrocarbon receptor (AhR) signaling pathway (AID 743085). Also: nearly all actives have a fitted effect of over 15% in size. Also: potency is read from the fitted curve at half-maximal effect.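 As to activation: HG2L7.5c1 human HepG2 liver cells with stably integrated DRE-driven firefly reporter; series mostly up to about 70 µM.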 In short, it runs like this: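 24 h compound exposure, 37C, HepG2-derived HG2L7.5c1 cells with DRE-responsive luciferase. Readouts: fluorescence viability, then luminescence at room temperature after 30 min.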
Chain of Aryl hydrocarbon receptor (Homo sapiens) (P35869 whole entry, looked up): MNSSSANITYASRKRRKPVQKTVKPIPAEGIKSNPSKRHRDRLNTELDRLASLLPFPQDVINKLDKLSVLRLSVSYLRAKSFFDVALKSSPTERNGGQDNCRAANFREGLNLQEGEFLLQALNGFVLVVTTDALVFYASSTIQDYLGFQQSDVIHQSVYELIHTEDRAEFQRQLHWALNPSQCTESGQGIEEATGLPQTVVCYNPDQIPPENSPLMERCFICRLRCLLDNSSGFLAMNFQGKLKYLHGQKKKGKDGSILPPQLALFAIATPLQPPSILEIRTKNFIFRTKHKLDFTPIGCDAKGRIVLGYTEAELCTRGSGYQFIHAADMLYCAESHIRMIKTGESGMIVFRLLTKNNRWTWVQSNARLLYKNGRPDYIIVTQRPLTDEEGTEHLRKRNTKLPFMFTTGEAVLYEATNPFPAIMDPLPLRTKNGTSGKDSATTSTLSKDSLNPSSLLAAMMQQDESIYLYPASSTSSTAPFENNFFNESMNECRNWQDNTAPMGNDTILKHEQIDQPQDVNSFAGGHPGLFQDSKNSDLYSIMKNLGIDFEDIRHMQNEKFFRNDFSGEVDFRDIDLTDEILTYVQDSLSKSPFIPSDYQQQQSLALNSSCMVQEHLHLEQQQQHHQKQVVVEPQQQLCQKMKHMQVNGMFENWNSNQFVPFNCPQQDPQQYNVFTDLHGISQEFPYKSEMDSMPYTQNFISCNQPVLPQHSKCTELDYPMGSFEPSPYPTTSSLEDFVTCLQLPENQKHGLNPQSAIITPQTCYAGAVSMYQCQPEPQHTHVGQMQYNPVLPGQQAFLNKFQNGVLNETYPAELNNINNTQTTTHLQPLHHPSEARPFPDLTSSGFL
Background: Quantitative high-throughput screening tests each substance at several concentrations.

Experiment [3] in a line: qHTS assay to identify small molecule that activate the aryl hydrocarbon receptor (AhR) signaling pathway - cell viability counter screen (AID 743086). Also: nearly all actives have a fitted effect of over 45% in size. Also: potency is read from the fitted curve at half-maximal effect. Summed up:
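HepG2-AhR-luc (HG2L7.5c1) cells, 4000/well, were preincubated 5 h at 37C, exposed to compound in qHTS format for 24 hr at 37C, then given CellTiter-Fluor for 30 min; viability was read as fluorescence in the reporter wells.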

In experiment [4] the target is Peroxisome proliferator-activated receptor gamma (Homo sapiens) (UniProt P37231). Put plainly: qHTS assay to identify small molecule agonists of the peroxisome proliferator-activated receptor gamma (PPARg) signaling pathway (AID 743094; active = well fitted activation curve with a large enough effect in the signal ratio in the repeat runs, not every such curve was filed as active; the % refers to the signal ratio; also: potency is read from the fitted curve at half-maximal effect). In short, it runs like this:
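Compounds dissolved in DMSO were added to PPARg UAS-bla HEK293H cells for 17 h at 37C, and reporter expression was quantified by fluorescence intensity after 1 h with LiveBLAzer B/G FRET substrate.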

Experiment [5] is described as follows: qHTS assay to identify small molecule antagonists of the peroxisome proliferator-activated receptor gamma (PPARg) signaling pathway - cell viability counter screen (AID 743194). Also: nearly all actives have a fitted effect of over 55% in size. Also: potency is read from the fitted curve at half-maximal effect. Summed up: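 PPARg-UAS-bla HEK293H cells were plated, rested 5 h at 37 C, then treated with compounds plus rosiglitazone (50 nM final) for 17 h at 37 C; viability was then read by CellTiter-Glo luminescence after 30 min at room temperature.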

Experiment [6] in a line: qHTS assay for small molecule agonists of the antioxidant response element (ARE) signaling pathway (AID 743202; active = well fitted activation curve with a large enough effect in the signal ratio in the repeat runs, not every such curve was filed as active; the % refers to the signal ratio; also: potency is read from the fitted curve at half-maximal effect). Summed up:
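Compounds delivered in DMSO to ARE-bla HepG2 cells (2,000 cells/well, pre-incubated 5 h) and left 16 h at 37 C. LiveBLAzer B/G FRET substrate then added for 2 h at RT before fluorescence reading.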

Experiment [7] in a line: qHTS assay for small molecule agonists of the antioxidant response element (ARE) signaling pathway - cell viability counter screen (AID 743203; calls by dose curve; also: nearly all actives have a fitted effect of over 55% in size). In short, it runs like this: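 Following 16 hrs of compound treatment at 37C, HepG2 cells with an ARE-controlled beta-lactamase gene were lysed with CellTiter-Glo. Luminescence was read after 30 min at room temperature.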
Experiment [8] can be described thus: qHTS assay for small molecule activators of the heat shock response signaling pathway - cell viability counter screen (AID 743209). Also: nearly all actives have a fitted effect of over 50% in size. In short, it runs like this: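 Readout: CellTiter-Glo luminescence, 30 min at room temperature. System: HSE-bla HeLa cells, 1500/well, plated overnight. Treatment: compounds in DMSO, 5 h at 37 C.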
In experiment [9] the target is Peroxisome proliferator-activated receptor delta (Homo sapiens) (UniProt Q03181). The experiment can be described thus: qHTS assay to identify small molecule agonists of the peroxisome proliferator-activated receptor delta (PPARd) signaling pathway (AID 743212; calls by dose curve). In short, it runs like this:
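A PPARd-bla HEK293H line with beta-lactamase under an Upstream Activator Sequence is treated with compounds at 37 C. Substrate loading for 2 h at room temperature precedes the fluorescence measurement.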

A short description of experiment [10]: qHTS assay to identify small molecule antagonists of the peroxisome proliferator-activated receptor delta (PPARd) signaling pathway - cell viability counter screen (AID 743213). Also: nearly all actives have a fitted effect of over 50% in size. Summed up:
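CellTiter-Glo was added to PPARd-bla HEK293H wells following 17 h compound treatment in the presence of 300 nM L165041. Luminescence was recorded after 30 min at room temperature.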

Experiment [11] concerns the target Peroxisome proliferator-activated receptor delta (Homo sapiens) (UniProt Q03181). The experiment can be described thus: qHTS assay to identify small molecule antagonists of the peroxisome proliferator-activated receptor delta (PPARd) signaling pathway (AID 743215; active = well fitted inhibition curve with a large enough effect in the signal ratio in the repeat runs, not every such curve was filed as active; the % refers to the signal ratio;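 also: cells stimulated with agonist L165041 at 300 nM final during compound exposure; series mostly up to about 62 µM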). Summed up:
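HEK293H UAS-bla, PPARd; agonist L165041 300 nM final with cpd in DMSO; 37 C 17 h; FRET substrate, RT 2 h; fluorescence intensity.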

Experiment [12] in a line: qHTS assay to identify small molecule agonists of the farnesoid-X-receptor (FXR) signaling pathway - cell viability counter screen (AID 743218). Also: nearly all actives have a fitted effect of over 45% in size. Also: potency is read from the fitted curve at half-maximal effect. In short, it runs like this:
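Parallel cytotoxicity test: compound-treated (16 h, 37 C) HEK 293T FXR-bla reporter cells were lysed with CellTiter-Glo and luminescence recorded.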

Experiment [13] addresses Vitamin D3 receptor (Homo sapiens) (UniProt P11473). The experiment can be described thus: qHTS assay to identify small molecule agonists of the vitamin D receptor (VDR) signaling pathway (AID 743222; calls by dose curve). Summed up: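 In VDR-bla cells, compound-induced beta-lactamase expression is quantified by FRET substrate fluorescence. Treatment lasts 16 h at 37C; substrate develops 2 h at room temperature.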

For experiment [14] the target is unchanged. The experiment can be described thus: qHTS assay to identify small molecule antagonists of the vitamin D receptor (VDR) signaling pathway (AID 743223; active = well fitted inhibition curve with a large enough effect in the signal ratio in the repeat runs, not every such curve was filed as active; the % refers to the signal ratio). Summed up: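 Agonist 1alpha,25-dihydroxyvitamin D3 (3 nM in well) was added with each compound to VDR-bla cells preincubated 4 h. Cells stood 16 h at 37C, then FRET substrate 2 h at room temperature; fluorescence intensity recorded.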

A short description of experiment [15]: qHTS assay to identify small molecule agonists of the peroxisome proliferator-activated receptor delta (PPARd) signaling pathway - cell viability counter screen (AID 743211). Also: nearly all actives have a fitted effect of over 55% in size. Also: potency is read from the fitted curve at half-maximal effect. In short, it runs like this: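 Luminescent ATP viability assay (CellTiter-Glo, 30 min RT) in UAS-bla HEK293H cells carrying the PPAR delta reporter construct, 3000 cells/well, after a 17 h compound treatment at 37 C.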

A short description of experiment [16]: qHTS assay to identify small molecule antagonists of the farnesoid-X-receptor (FXR) signaling pathway - cell viability counter screen (AID 743221; active = well fitted cell-killing curve with a large enough effect in the repeat runs, not every such curve was filed as active; also: nearly all actives have a fitted effect of over 50% in size). Summed up:
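In GeneBLAzer FXR-UAS-bla HEK 293T cells stimulated with 50 uM chenodeoxycholic acid (final), compounds acted for 16 h at 37 C. Viability was assessed afterwards by CellTiter-Glo luminescence.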

Experiment [17] has as its target Peroxisome proliferator-activated receptor gamma (Homo sapiens) (UniProt P37231). Put plainly: qHTS assay to identify small molecule antagonists of the peroxisome proliferator-activated receptor gamma (PPARg) signaling pathway (AID 743191; calls by dose curve; also: series mostly up to about 63 µM; nearly all actives have a fitted effect of over 30% in size). Summed up: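 GeneBLAzer PPARg UAS-bla HEK293H cells carrying a UAS-driven beta-lactamase reporter were plated at 3000 cells/well, preincubated 5 h at 37C, then given compound for 17 h at 37C; LiveBLAzer B/G FRET substrate was read after 1 h at room temperature.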

Experiment [18] can be described thus: qHTS assay for small molecule activators of the heat shock response signaling pathway (AID 743210; active = well fitted activation curve with a large enough effect in the signal ratio in the repeat runs, with a control signal flat, not every such curve was filed as active; the % refers to the signal ratio;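 also: HeLa cells with beta-lactamase reporter driven by heat shock elements; series mostly up to about 63 µM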). Summed up:
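Reporter gene assay: HeLa cells stably bearing an HSE-bla construct, compound treatment 5 h at 37 C, LiveBLAzer substrate 2.5 h at RT, fluorescence intensity.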

Experiment [19] concerns the target Bile acid receptor (Homo sapiens) (UniProt Q96RI1). Put plainly: qHTS assay to identify small molecule agonists of the farnesoid-X-receptor (FXR) signaling pathway (AID 743220; active = well fitted activation curve with a large enough effect in the signal ratio in the repeat runs, not every such curve was filed as active; the % refers to the signal ratio). In short, it runs like this:
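Beta-lactamase reporter under UAS control in GeneBLAzer FXR HEK 293T cells (5000/well) measured with LiveBLAzer FRET substrate after 2 h at room temperature. Compound exposure lasted 16 h at 37C.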

Experiment [20] has the same target. Put plainly: qHTS assay to identify small molecule antagonists of the farnesoid-X-receptor (FXR) signaling pathway (AID 743217; active = well fitted inhibition curve with a large enough effect in the signal ratio in the repeat runs, not every such curve was filed as active; the % refers to the signal ratio; also: potency is read from the fitted curve at half-maximal effect). In short, it runs like this: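 GeneBLAzer FXR-UAS-bla HEK 293T, CDCA-stimulated (50 uM final). Compound treatment 16 h, 37 °C. Detection: beta-lactamase cleavage of B/G FRET substrate, fluorescence.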

“And” between values parts separate entries of the source, which are not always exact repeats. Equal values may be shown once. Results filed as inconclusive are left out. A structure can be active in one record and inactive in another. The source made the active and inactive calls. Unless noted, calls follow the shape of the dose curve; as a rule, active = well fitted curve in the direction sought with a large enough effect in the repeat runs; inconclusive = weak or mixed curves; inactive = no such curve, though single readings can be large; an effect the other way counts as inactive or inconclusive.

Chain of Peroxisome proliferator-activated receptor delta (Homo sapiens) (Q03181 whole entry, looked up): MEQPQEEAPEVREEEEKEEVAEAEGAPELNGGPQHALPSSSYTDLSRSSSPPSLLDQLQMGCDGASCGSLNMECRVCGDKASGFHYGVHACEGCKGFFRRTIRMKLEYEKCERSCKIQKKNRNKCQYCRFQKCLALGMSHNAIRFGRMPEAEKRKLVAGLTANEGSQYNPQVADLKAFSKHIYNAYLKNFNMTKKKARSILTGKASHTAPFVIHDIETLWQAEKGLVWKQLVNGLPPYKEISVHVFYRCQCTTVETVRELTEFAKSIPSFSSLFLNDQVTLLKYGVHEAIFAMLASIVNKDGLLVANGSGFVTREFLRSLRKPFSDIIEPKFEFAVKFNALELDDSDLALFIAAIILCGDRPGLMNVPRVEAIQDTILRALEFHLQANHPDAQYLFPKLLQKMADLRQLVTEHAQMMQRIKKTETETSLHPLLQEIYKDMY
Chain of Vitamin D3 receptor (Homo sapiens) (P11473 whole entry, looked up): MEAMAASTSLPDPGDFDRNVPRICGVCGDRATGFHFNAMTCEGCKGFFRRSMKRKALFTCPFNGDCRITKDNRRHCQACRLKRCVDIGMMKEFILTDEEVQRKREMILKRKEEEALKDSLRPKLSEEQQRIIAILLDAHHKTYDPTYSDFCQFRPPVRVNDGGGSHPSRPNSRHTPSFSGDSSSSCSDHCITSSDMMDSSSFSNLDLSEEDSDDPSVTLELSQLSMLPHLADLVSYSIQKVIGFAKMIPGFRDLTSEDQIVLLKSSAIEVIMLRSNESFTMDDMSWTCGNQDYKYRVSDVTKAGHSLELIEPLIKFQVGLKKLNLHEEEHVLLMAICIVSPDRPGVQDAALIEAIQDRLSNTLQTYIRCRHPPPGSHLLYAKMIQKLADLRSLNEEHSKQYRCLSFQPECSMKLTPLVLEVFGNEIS
Chain of Peroxisome proliferator-activated receptor gamma (Homo sapiens) (P37231 whole entry, looked up): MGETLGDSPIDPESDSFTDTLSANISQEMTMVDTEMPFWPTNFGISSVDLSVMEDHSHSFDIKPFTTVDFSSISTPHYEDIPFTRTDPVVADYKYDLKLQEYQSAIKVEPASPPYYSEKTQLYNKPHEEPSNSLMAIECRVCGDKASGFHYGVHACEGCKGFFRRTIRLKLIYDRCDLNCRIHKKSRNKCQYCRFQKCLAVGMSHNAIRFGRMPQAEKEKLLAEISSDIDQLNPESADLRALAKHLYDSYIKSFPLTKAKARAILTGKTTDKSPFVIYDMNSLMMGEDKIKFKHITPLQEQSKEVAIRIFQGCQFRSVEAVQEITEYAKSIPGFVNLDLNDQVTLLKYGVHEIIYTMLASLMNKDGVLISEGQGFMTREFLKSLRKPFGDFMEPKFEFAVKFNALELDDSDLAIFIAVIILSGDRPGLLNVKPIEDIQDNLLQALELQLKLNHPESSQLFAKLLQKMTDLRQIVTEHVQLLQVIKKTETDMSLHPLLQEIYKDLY
Chain of Bile acid receptor (Homo sapiens) (Q96RI1 whole entry, looked up): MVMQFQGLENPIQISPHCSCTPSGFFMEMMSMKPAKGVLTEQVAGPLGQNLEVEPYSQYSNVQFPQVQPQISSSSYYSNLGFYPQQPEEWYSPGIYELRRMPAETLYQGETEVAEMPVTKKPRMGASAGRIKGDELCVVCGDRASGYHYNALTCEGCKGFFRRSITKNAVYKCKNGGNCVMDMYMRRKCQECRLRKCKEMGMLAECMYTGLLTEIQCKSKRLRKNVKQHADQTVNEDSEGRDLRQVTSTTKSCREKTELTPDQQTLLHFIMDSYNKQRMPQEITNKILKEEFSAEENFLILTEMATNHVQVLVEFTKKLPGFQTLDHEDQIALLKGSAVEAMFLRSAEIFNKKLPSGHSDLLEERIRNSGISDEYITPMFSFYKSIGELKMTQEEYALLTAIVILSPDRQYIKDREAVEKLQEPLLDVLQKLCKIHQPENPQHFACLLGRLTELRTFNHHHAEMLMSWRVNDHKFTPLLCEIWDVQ

For the compound `CO[C@@H]1[C@H](OC(=O)/C=C/C=C/C=C/C=C/C(=O)O)CC[C@]2(CO2)[C@H]1[C@@]1(C)O[C@@H]1CC=C(C)C`, the Potency entry in experiment [1], in [2], in experiment [3], in experiment [4], in experiment [5] and in experiment [7] was “inactive” each time. The Potency entry in [8], in experiment [9], in [10], in [11] and in experiment [13] was “inactive” throughout. Also, the Potency is 24.3 µM (active) in experiment [6] and 1.95 µM (active) in [12]. The compound was called inactive in [14].

As to `CCCCc1nc2cccnc2n1Cc1ccc(-c2ccccc2-c2nnn[nH]2)cc1`, the Potency in [1] is 54.5 µM (active); in [4] it was 5.49 µM (active). Besides, the Potency result in experiment [2], in [3], in experiment [5], in experiment [7], in [8] and in experiment [15] was “inactive” each time. Further, the Potency result in experiment [10], in [12], in [16] and in experiment [13] was “inactive” each time.

On to `Cc1ncc(CO)c(C=O)c1O`, for which the Potency entry in experiment [1], in experiment [2], in [3], in experiment [4], in [5] and in experiment [7] was “inactive” in each case. Moreover, the Potency result in experiment [8], in experiment [9], in experiment [10], in experiment [11], in experiment [12] and in [16] was “inactive” throughout. Besides, the Potency entry in experiment [13] is “inactive”.

For the compound `OCc1cc(C(O)CNCCCCCCOCCCCc2ccccc2)ccc1O` (configuration not stated), the Potency in experiment [1] was 11.9 µM (active) and 9.44 µM (active); in experiment [2], 26.6 µM (active) and inactive; in [3], 26.6 µM (active) and 13.3 µM (active); in experiment [15], 26.6 µM (active). For the same compound, the Potency result in [17], in experiment [5], in experiment [8], in experiment [18], in experiment [11] and in [19] was “inactive” each time. The Potency entry in experiment [16] is “inactive”.

For the compound `C=C1C(=C/C=C2\CCC[C@]3(C)[C@@H]([C@H](C)/C=C/[C@@H](O)C4CC4)CC[C@@H]23)C[C@@H](O)C[C@@H]1O`, the Potency entry in experiment [1], in [2], in [3] and in [19] was “inactive” in each case. For the same compound, the Potency in experiment [5] is 26.6 µM (active); in experiment [6] it was 2.66 µM (active); in experiment [20] it was 29.8 µM (active).

`C=C(C)C(=O)OCCO`: the Potency result in experiment [1], in experiment [2], in experiment [3], in experiment [4], in experiment [5] and in experiment [7] was “inactive” in each case. Further, the Potency result in [8], in experiment [18], in [9], in experiment [10], in [11] and in [20] was “inactive” each time. The Potency result in experiment [12], in [19], in experiment [16] and in [13] was “inactive” in each case. In experiment [14], the compound was classed as inactive.

Take `CC(=O)[O][Al][O]C(C)=O`: the Potency entry in [1], in experiment [2], in experiment [3], in experiment [5], in experiment [6] and in experiment [7] was “inactive” in each case. The Potency entry in experiment [8], in experiment [10], in experiment [12] and in [16] was “inactive” throughout.

As to `CCOC(=O)C(F)(F)F`, the Potency result in experiment [1], in experiment [2], in [3], in [4], in experiment [5] and in experiment [7] was “inactive” throughout. The Potency result in experiment [8], in experiment [18], in [9], in experiment [10], in experiment [11] and in [20] was “inactive” in each case. Also, the Potency entry in experiment [12], in experiment [19], in [16] and in experiment [13] was “inactive” each time.

As for `C1CCCNCCC1`, the Potency entry in experiment [1], in experiment [2], in [3], in experiment [4], in experiment [5] and in experiment [6] was “inactive” throughout. Moreover, the Potency entry in experiment [7], in [18], in experiment [15], in [9], in [20] and in experiment [12] was “inactive” each time. Moreover, the Potency result in experiment [13] is “inactive”.

With `Nc1ncn([C@H]2C[C@H](O)[C@@H](CO)O2)c(=O)n1`, the Potency result in experiment [1], in experiment [2], in experiment [3], in experiment [4], in experiment [5] and in experiment [6] was “inactive” in each case. In addition, the Potency entry in experiment [7], in experiment [15], in experiment [10], in [12], in experiment [19] and in experiment [16] was “inactive” throughout. Further, the Potency result in experiment [13] was “inactive”. Besides, the Potency in [20] was 10.6 µM (active). Also, the outcome in experiment [14] was inactive.

For `Cn1c(=O)cc(Oc2ccc(F)cc2F)c2cnc(NCC(C)(C)O)nc21`, the Potency entry in experiment [1], in experiment [2], in experiment [3], in [4], in [5] and in [7] was “inactive” each time. In addition, the Potency entry in [15], in experiment [9], in experiment [10], in [19] and in [16] was “inactive” each time. For the same compound, the Potency in experiment [6] is 30.6 µM (active); in experiment [20], 43.6 µM (active).

Regarding `COS(=O)(=O)C(F)(F)F`, the Potency entry in [1], in experiment [2], in [3], in experiment [4], in experiment [5] and in [6] was “inactive” each time. The Potency result in experiment [7], in experiment [8], in experiment [9], in experiment [20], in experiment [19] and in [16] was “inactive” in each case.

`CN(C)c1ccc(C(c2ccccc2)c2ccc(N(C)C)cc2)cc1`: the Potency entry in experiment [1], in experiment [2], in experiment [3], in [5], in experiment [6] and in experiment [7] was “inactive” in each case. Besides, the Potency result in [8], in experiment [18], in experiment [15], in [10], in [12] and in experiment [16] was “inactive” in each case. In addition, in experiment [13], the Potency result is “inactive”. Also, the call in experiment [14] was inactive.
